# Records with an inconclusive call do not appear. A call without a number means that no potency is given here. Active and inactive are the calls of the source. Unless noted, calls follow the shape of the dose curve; as a rule, active = well fitted curve in the direction sought with a large enough effect; inconclusive = small, poorly fitted or top-dose-only effect, or another doubt; inactive = no such curve, though single readings can be large; an effect the other way counts as inactive or inconclusive.
# Tests used:
# [1] = target: Pyruvate kinase (Leishmania mexicana) (UniProt Q27686); assay: qHTS Validation Assay for Inhibitors of Leishmania Mexicana Pyruvate Kinase (AID 945); conditions: purified L. mexicana pyruvate kinase, enzyme activity, E451W mutant enzyme; series mostly up to 57.5 µM
# Sequence of Pyruvate kinase (Leishmania mexicana) (Q27686 2-499 E452W): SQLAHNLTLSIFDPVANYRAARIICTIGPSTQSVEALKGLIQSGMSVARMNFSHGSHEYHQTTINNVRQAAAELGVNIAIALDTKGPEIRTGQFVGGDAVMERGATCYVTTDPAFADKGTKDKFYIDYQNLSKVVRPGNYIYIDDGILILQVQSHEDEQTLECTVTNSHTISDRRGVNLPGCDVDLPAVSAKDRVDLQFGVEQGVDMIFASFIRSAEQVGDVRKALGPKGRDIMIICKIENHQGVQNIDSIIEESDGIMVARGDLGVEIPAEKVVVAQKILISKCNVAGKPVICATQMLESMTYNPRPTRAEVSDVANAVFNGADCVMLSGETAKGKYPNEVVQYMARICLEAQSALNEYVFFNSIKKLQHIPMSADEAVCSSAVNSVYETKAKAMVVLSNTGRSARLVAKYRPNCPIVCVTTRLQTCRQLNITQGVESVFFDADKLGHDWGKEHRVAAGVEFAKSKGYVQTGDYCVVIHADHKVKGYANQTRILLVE
# Summary of the method: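 Purified LmPYK (E451W mutant, 0.2 nM) was incubated 1 h at room temperature with 0.5 mM PEP and 0.1 mM ADP in 50 mM imidazole pH 7.2, 50 mM KCl, 7 mM MgCl2; ATP formed was read by PKLight luminescence, normalized to DMSO wells.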
# [2] = target: Pyruvate kinase PKM (Homo sapiens) (UniProt P14618); assay: qHTS Assay for Activators of Human Muscle Pyruvate Kinase (AID 954; active = well fitted curve in the direction sought with a large enough effect, not every such curve was filed as active); conditions: purified human muscle pyruvate kinase, luciferase-coupled luminescence, 1 h; series mostly up to 57.5 µM
# Sequence of Pyruvate kinase PKM (Homo sapiens) (P14618 whole entry, looked up): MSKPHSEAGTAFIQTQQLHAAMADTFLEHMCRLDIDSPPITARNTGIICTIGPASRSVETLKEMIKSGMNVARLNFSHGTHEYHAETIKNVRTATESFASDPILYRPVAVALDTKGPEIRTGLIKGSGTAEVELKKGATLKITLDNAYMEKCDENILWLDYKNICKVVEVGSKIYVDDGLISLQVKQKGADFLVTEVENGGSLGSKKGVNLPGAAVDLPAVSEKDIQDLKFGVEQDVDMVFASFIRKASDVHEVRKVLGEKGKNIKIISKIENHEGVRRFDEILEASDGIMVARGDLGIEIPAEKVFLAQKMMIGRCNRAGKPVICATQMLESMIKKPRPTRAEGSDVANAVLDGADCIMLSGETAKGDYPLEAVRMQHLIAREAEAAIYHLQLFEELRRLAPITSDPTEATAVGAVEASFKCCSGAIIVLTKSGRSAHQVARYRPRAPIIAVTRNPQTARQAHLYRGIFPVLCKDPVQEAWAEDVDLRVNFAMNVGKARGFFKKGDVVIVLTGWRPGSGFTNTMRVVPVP
# Summary of the method: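 A coupled luminescent readout tracked ATP made from ADP by purified PKM2. Final conditions included 0.1 nM enzyme, PEP and ADP at 0.5 and 0.1 mM, pH 7.2 imidazole buffer with BSA, and a one-hour room-temperature reaction.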
# [3] = target: Alpha-galactosidase (Coffea arabica) (UniProt Q42656); assay: Counterscreen for Glucocerebrosidase Inhibitors: qHTS Assay for Coffee Bean alpha-Galactosidase at pH 4.5 (AID 957); conditions: purified coffee bean alpha-galactosidase, fluorogenic substrate; series mostly up to 76.9 µM
# Sequence of Alpha-galactosidase (Coffea arabica) (Q42656 whole entry, looked up): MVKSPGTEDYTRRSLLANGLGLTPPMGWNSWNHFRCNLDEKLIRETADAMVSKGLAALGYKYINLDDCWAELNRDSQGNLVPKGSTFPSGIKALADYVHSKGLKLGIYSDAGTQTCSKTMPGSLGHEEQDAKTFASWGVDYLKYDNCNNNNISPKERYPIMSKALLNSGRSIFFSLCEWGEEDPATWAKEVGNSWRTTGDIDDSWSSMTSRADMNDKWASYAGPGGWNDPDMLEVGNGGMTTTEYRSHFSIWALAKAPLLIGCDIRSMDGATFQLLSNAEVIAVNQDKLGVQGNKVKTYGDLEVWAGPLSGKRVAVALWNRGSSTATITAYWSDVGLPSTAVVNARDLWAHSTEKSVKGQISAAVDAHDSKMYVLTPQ
# Summary of the method: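 Fluorogenic qHTS at pH 4.5 (citrate buffer with Tween-20): 2 nM enzyme, 80 uM 4-MU-alpha-galactoside substrate, compound titrated 0.7 nM to 77 uM, 20 min room temperature. Glycine/NaOH stop; 4-MU read Ex 365/Em 440; Hill-equation AC50 against no-enzyme and enzyme controls.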
# [4] = MultiTox-Fluor Cytotoxicity Assay - LYMP1-001 - Dead Cells (AID 946); conditions: LYMP1-001 lymphoblastoid cells, dead-cell protease fluorescence; series mostly up to 92.2 µM;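 also: potency is read from the fitted curve at half-maximal effect; cells exposed to compound for 16 h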
# Summary of the method: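 AC50 from Hill fit of concentration-response; data normalized to DMSO (basal) and 15 uM tetraoctylammonium bromide (100%). LYMP1-001 lymphoblastoid cells, 2500/well, 16 hr compound at 37 C; dead-cell protease fluorescence, Ex/Em 485/520.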
# [5] = MultiTox-Fluor Cytotoxicity Assay - LYMP1-001 - Live Cells (AID 947); conditions: LYMP1-001 lymphoblastoid cells, live-cell protease fluorescence viability; series mostly up to 92.2 µM
# [6] = Cell Viability - LYMP1-002 - Assay at 16 hr (AID 948); conditions: LYMP1-002 lymphoblastoid cell viability; series mostly up to 92.2 µM
# Summary of the method: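 In this qHTS, lymphoblastoid LYMP1-002 cells (human) receive compounds for 16 hr at 37 C. Viability is taken from CellTiter-Glo ATP luminescence, and AC50 derives from standard Hill fits.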
structure (smiles),measurement,setting,value
Nc1ccncc1,outcome,[1],inactive
same,outcome,[2],inactive
same,outcome,[3],inactive
CC(=O)Oc1ccccc1C(=O)Nc1ncc([N+](=O)[O-])s1,Potency,[4],39.8 µM (active)
N[C@@H](Cc1ccc(N(CCCl)CCCl)cc1)C(=O)O,outcome,[5],inactive
same,outcome,[6],inactive
Clc1ccc(COC(Cn2ccnc2)c2ccc(Cl)cc2Cl)cc1 (configuration not stated),outcome,[6],inactive

# — PubChem BioAssay (NCATS)
